In PubChem BioAssay (Tox21):
Records with an inconclusive call do not appear. Calls of active or inactive are those of the source. Unless noted, the call rests on the fitted dose curve; in most records, active means well fitted curve in the direction sought with a large enough effect in the repeat runs; inconclusive means weak or mixed curves; inactive means no such curve, though single readings can be large; an effect the other way counts as inactive or inconclusive.

Tests used:
[1] = biological target: Luciferin 4-monooxygenase (Photinus pyralis) (UniProt P08659); assay: qHTS assay to identify small molecule inhibitors of firefly luciferase (AID 1224835); further: nearly all actives have a fitted effect of over 25% in size
Chain of Luciferin 4-monooxygenase (Photinus pyralis) (P08659 whole entry, looked up): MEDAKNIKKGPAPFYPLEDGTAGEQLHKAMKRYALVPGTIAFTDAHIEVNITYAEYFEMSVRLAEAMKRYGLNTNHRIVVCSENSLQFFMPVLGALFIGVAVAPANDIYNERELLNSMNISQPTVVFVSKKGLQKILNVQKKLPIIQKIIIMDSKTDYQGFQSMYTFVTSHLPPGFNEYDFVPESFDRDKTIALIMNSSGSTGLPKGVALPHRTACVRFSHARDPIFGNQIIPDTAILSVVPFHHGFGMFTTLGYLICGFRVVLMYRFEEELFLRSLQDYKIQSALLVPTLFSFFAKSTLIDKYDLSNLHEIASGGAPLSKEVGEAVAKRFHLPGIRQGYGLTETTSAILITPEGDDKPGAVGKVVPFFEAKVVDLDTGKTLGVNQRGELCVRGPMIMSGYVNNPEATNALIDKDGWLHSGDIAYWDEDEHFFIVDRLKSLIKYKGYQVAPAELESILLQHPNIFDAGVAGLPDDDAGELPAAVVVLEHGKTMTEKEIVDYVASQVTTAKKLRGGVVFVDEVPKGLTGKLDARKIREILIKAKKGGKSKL
Outline: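 Quantitative HTS format; KM concentrations of both substrates. Purified P. pyralis FLuc activity quantified from luminescence images.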

[2] = qHTS assay to identify small molecule agonists of the constitutive androstane receptor (CAR) signaling pathway - cell viability counter screen (AID 1224836); further: nearly all actives have a fitted effect of over 45% in size
Outline: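 Fluorescence from CellTiter-Fluor indicates live cells after 23 h exposure. The human hepatoma line expresses hCAR and a CYP2B6-2.2kb reporter. Incubation medium contains 0.75 uM PK11195 (final).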

[3] = qHTS assay to identify small molecule antagonists of the constitutive androstane receptor (CAR) signaling pathway - cell viability counter screen (AID 1224837); further: nearly all actives have a fitted effect of over 45% in size
Outline: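 Multiplexed cytotoxicity read-out for the CAR antagonist screen: double-stable HepG2-CYP2B6-hCAR cells co-treated with 50 nM CITCO (final) and compound over 15 concentrations, incubated 23 hr, then assessed by CellTiter-Fluor fluorescence.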

[4] = biological target: Nuclear receptor subfamily 1 group I member 3 (Homo sapiens) (UniProt Q14994); assay: qHTS assay to identify small molecule antagonists of the constitutive androstane receptor (CAR) signaling pathway (AID 1224838); further: nearly all actives have a fitted effect of over 40% in size; further: potency means the concentration at half of the fitted maximal effect
Chain of Nuclear receptor subfamily 1 group I member 3 (Homo sapiens) (Q14994 whole entry, looked up): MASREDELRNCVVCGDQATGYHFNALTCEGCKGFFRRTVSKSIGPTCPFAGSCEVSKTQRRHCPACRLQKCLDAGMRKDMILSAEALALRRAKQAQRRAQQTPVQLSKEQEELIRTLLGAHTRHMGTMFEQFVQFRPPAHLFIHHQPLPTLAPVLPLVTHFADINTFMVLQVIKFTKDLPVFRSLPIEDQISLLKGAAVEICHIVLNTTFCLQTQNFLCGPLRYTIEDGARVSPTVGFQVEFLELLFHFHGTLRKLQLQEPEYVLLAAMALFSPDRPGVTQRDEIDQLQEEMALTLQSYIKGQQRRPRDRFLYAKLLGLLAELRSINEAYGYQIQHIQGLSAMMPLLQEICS
Outline: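 Compounds were titrated across 15 concentrations onto HepG2 cells double-stably expressing hCAR and a CYP2B6-2.2kb reporter, together with 50 nM CITCO (final). After 24 h at 37 C, luciferase activity was measured by luminescence.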

[5] = biological target: Nuclear receptor subfamily 1 group I member 3 (Homo sapiens) (UniProt Q14994); assay: qHTS assay to identify small molecule agonists of the constitutive androstane receptor (CAR) signaling pathway (AID 1224839);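 further: HepG2 cells stably carrying human CAR and a CYP2B6 luciferase reporter; nearly all actives have a fitted effect of over 15% in size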
Outline: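 Stable hCAR/CYP2B6-2.2kb HepG2 line in DMEM with 10% FBS; compounds (15 concentrations) and 0.75 uM PK11195 final, 24 h at 37 C/5% CO2, then ONE-Glo luminescence after 30 min.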

[6] = qHTS assay to identify small molecule antagonists of the estrogen related receptor signaling pathway with the pleiotropic PPARgamma coactivator (PGC) from Tox21 10K library - cell viability counter screen (AID 1224840; active means well fitted cell-killing curve with a large enough effect in the repeat runs, not every such curve was filed as active; further: nearly all actives have a fitted effect of over 40% in size)
Outline: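 Step one, plate 2,000 PGC/ERR cells per well; step two, incubate 6 h at 37 C/5% CO2; step three, pin-transfer compounds; step four, incubate 17.5 h; step five, add CellTiter-Fluor and read fluorescence after 30 min.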

[7] = qHTS assay to identify small molecule antagonists of the estrogen related receptor signaling pathway with the pleiotropic PPARgamma coactivator (PGC) from Tox21 10K library (AID 1224841; call rule not given here; further: actives are mostly falling curves and most rising ones were filed inactive; nearly all actives have a fitted effect of over 50% in size; further: potency means the concentration at half of the fitted maximal effect)
Outline: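 Antagonism in this quantitative HTS is taken from loss of luciferase signal in PGC/ERR cells. Cells (2,000/well) are treated with compounds in DMSO after a 6 h settling period and read by One-Glo luminescence after 18 h.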

[8] = qHTS assay to identify small molecule agonists of the estrogen related receptor signaling pathway with the pleiotropic PPARgamma coactivator (PGC) from Tox21 10K library (AID 1224842); further: nearly all actives have a fitted effect of over 15% in size
Outline: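 PGC/ERR reporter cells (NTP line) were seeded 2,000 per well, rested 6 h at 37 C/5% CO2, then pin-dosed with compounds in DMSO for 18 h at 37 C; luciferase read by One-Glo luminescence after 30 min at room temperature.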

[9] = biological target: Thyrotropin receptor (Homo sapiens) (UniProt P16473); assay: qHTS assay to identify small molecule agonists of the thyroid stimulating hormone receptor (TSHR) signaling pathway (AID 1224843; calls by dose curve; further: nearly all actives have a fitted effect of over 45% in size)
Chain of Thyrotropin receptor (Homo sapiens) (P16473 whole entry, looked up): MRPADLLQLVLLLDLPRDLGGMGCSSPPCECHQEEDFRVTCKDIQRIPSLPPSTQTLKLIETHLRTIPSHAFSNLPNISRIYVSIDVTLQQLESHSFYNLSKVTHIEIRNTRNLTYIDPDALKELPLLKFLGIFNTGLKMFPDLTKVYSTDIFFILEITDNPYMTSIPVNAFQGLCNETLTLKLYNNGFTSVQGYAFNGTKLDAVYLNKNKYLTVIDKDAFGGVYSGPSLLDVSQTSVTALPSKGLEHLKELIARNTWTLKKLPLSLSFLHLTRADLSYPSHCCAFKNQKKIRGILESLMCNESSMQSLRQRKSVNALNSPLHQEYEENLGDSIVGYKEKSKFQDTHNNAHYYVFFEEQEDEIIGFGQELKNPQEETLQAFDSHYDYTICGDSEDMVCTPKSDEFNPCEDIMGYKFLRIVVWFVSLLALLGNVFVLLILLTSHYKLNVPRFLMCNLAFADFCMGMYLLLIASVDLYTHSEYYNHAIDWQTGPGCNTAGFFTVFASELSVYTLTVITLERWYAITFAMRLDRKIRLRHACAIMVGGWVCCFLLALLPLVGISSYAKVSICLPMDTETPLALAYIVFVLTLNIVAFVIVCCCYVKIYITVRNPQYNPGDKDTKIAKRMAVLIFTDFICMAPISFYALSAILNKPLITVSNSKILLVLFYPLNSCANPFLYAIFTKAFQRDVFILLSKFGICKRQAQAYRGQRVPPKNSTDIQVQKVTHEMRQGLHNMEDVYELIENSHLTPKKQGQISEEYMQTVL
Outline: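 TSHR-expressing HEK293 cells (800 per well) were exposed to compounds for 30 min at room temperature. cAMP was then detected by HTRF competition with cAMP-d2 and anti-cAMP cryptate, read after 1 h at room temperature. Fifteen concentrations, triplicate.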

[10] = qHTS assay to identify small molecule agonists of the hypoxia (HIF-1) signaling pathway - cell viability counter screen (AID 1224844; calls by dose curve; further: nearly all actives have a fitted effect of over 50% in size)
Outline: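 Tox21 10K compounds were added to HRE-bla ME-180 cells (0.5% dialyzed FBS) and incubated 17 hrs at 37C; ATP-based CellTiter-Glo luminescence then reported cell viability in the same wells.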

[11] = qHTS assay to identify small molecule agonists of H2AX (AID 1224845; active means well fitted activation curve with a large enough effect in the signal ratio in the repeat runs, not every such curve was filed as active; the % refers to the signal ratio)
Outline: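 Wild-type CHO-K1 cells plated overnight, then exposed 3 hr at 37C to compounds at 15 concentrations (0.76% DMSO). Lysed, then HTRF anti-pH2AX(S139)-cryptate/anti-H2AX-d2 detection after 24 hr at room temperature; emissions 665 and 620 nm.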

[12] = qHTS assay to identify small molecule agonists of the hypoxia (HIF-1) signaling pathway (AID 1224846; active means well fitted activation curve with a large enough effect in the signal ratio in the repeat runs, not every such curve was filed as active; the % refers to the signal ratio)
Outline: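 Steps: seed ME-180 HRE-bla cells (2,000/well, 0.5% dialyzed FBS); incubate 5 hrs at 37C; pin-transfer compounds or DMSO; incubate 17 hrs; add LiveBLAzer B/G substrate CCF4-AM; measure reporter activation by FRET.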

[13] = qHTS assay to identify small molecule agonists of H2AX - cell viability counter screen (AID 1224847; calls by dose curve; further: top concentration of the series differs between compounds; nearly all actives have a fitted effect of over 30% in size)
Outline: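 Viability of CHO-K1 (wild type) cells after 3 hr compound exposure was measured by CellTiter-Glo luminescence.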

[14] = qHTS assay to identify small molecule antagonists of the estrogen related receptor (ERR) signaling pathway from Tox21 library (AID 1224848); further: nearly all actives have a fitted effect of over 50% in size
Outline: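 Cells: ERR line, 2,000/well; 6 h preincubation 37 C/5% CO2. Cpd in DMSO via pin tool; 18 h, 37 C. ONE-Glo, 30 min RT, luminescence.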

[15] = qHTS assay to identify small molecule agonists of the estrogen related receptor (ERR) signaling pathway from Tox21 library (AID 1224849; calls by dose curve; further: nearly all actives have a fitted effect of over 15% in size); settings: ERR reporter cell line, ONE-Glo luciferase, 18 h; at 92.4 µM (top of the series) unless noted
Outline: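 Agonist signal is luciferase luminescence from an ERR reporter cell line treated 18 h at 37 C with DMSO-dissolved compounds, read 30 min after ONE-Glo addition at room temperature.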

[16] = qHTS RealTime-Glo MT Cell Viability Assay in HepG2 cells - 24 hour (AID 1224867); further: nearly all actives have a fitted effect of over 50% in size
Outline: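 HepG2 suspension premixed with RealTime-Glo reagents is plated at 600 cells per well and left 5 h at 37 C/5% CO2. Compounds in DMSO then go in, and bioluminescence reflecting viable cell number is recorded over 40 h.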

[17] = qHTS RealTime-Glo MT Cell Viability Assay in HEK293 cells - 32 hour (AID 1224868)
Outline: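 Reads taken at 0, 8, 16, 24, 32 and 40 h from the same wells. HEK293 cells (600/well) carried RealTime-Glo reagents from seeding, with compound added after a 5 h settle at 37 C.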

[18] = A CellTox Green Cytotoxicity Assay to monitor cytotoxicity in HEK293 cells - 0 hour (AID 1224869); further: nearly all actives have a fitted effect of over 50% in size
Outline: (§1)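 Cytotoxicity was tracked continuously in HEK293 cells by a DNA-binding dye excluded from viable cells. Compounds were transferred in DMSO 5 h after seeding; fluorescence was recorded at intervals up to 40 h.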

[19] = qHTS RealTime-Glo MT Cell Viability Assay in HepG2 cells - 40 hour (AID 1224870); further: nearly all actives have a fitted effect of over 50% in size
Outline: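 HepG2 cells mixed with RealTime-Glo MT reagents (NanoLuc plus cell-permeant prosubstrate) were seeded at 600 cells/well, incubated 5 h at 37 C/5% CO2, then pinned with compounds in DMSO; nonlytic luminescence tracked viability during 40 h treatment.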

[20] = A CellTox Green Cytotoxicity Assay to monitor cytotoxicity in HEK293 cells - 40 hour (AID 1224871); further: nearly all actives have a fitted effect of over 45% in size
Outline: as §1
On the % scale 0 is the no-effect control and ±100 the full control effect.

COC(=O)/C=C(/C)N
inactive: Potency [1] | Potency [2] | Potency [3] | Potency [4] | Potency [5] | Potency [6] | Potency [7] | Potency [8] | Potency [9] | Potency [10] | Potency [11] | outcome [12] | Potency [13] | Potency [14] | activity change, positive = activation [15] 7.53% [at 42.5 µM] | Potency [16] | Potency [17] | Potency [18] | Potency [19] | Potency [20]

CCOC(=O)CS
inactive: Potency [1] | Potency [2] | Potency [3] | Potency [5] | Potency [6] | Potency [8] | Potency [9] | Potency [11] | outcome [12] | Potency [13] | activity change, positive = activation [15] -14.3% | Potency [16] | Potency [17] | Potency [18] | Potency [19] | Potency [20]
active: Potency [4] 56 µM | Potency [7] 14.1 µM

CCOC(=O)C1CC(=O)C(=C(O)C2CC2)C(=O)C1 (stereo not drawn)
inactive: Potency [1] | Potency [2] | Potency [3] | Potency [4] | Potency [5] | Potency [6] | Potency [7] | Potency [8] | Potency [10] | outcome [12] | Potency [13] | Potency [14] | activity change, positive = activation [15] 6.54% | Potency [16] | Potency [17] | Potency [18] | Potency [19] | Potency [20]

CC1(C)S[C@@H]2[C@H](NC(=O)C(C(=O)O)c3ccccc3)C(=O)N2[C@H]1C(=O)O (stereo partly drawn)
inactive: Potency [1] | Potency [2] | Potency [3] | Potency [4] | Potency [5] | Potency [6] | Potency [7] | Potency [8] | Potency [10] | Potency [11] | Potency [13] | Potency [14] | activity change, positive = activation [15] 8.06% [at 42.5 µM] | Potency [16] | Potency [17] | Potency [18] | Potency [19] | Potency [20]

OC[C@H]1O[C@@H](O[C@H]2[C@H](O)[C@@H](O)[C@H](O)O[C@@H]2CO)[C@H](O)[C@@H](O)[C@H]1O
inactive: Potency [1] | Potency [2] | Potency [3] | Potency [4] | Potency [5] | Potency [6] | Potency [7] | Potency [8] | Potency [9] | Potency [11] | outcome [12] | Potency [13] | Potency [14] | activity change, positive = activation [15] 4.49% | Potency [16] | Potency [17] | Potency [18] | Potency [19] | Potency [20]

COc1ccccc1N1CCN(CCCNc2cc(=O)n(C)c(=O)n2C)CC1
inactive: Potency [1] | Potency [2] | Potency [3] | Potency [4] | Potency [5] | Potency [6] | Potency [7] | Potency [8] | Potency [9] | Potency [10] | Potency [11] | Potency [13] | Potency [14] | activity change, positive = activation [15] 3.63% [at 42.5 µM] | Potency [16] | Potency [17] | Potency [18] | Potency [20]

CC/C=C\CCOC(=O)CCCCC
inactive: Potency [1] | Potency [2] | Potency [3] | Potency [4] | Potency [5] | Potency [6] | Potency [7] | Potency [8] | Potency [9] | Potency [10] | outcome [12] | Potency [13] | Potency [14] | activity change, positive = activation [15] 5.28% | Potency [16] | Potency [17] | Potency [19]
